# Data from the supplement of paper PMC6555819.
# Columns and labels:
# Experiment in all cases: PBM binding z-score (relative to random genomic background probes); higher = stronger binding; sequences stand for … in GC…GCGATTGACAGCGTAGAATGAAGG
# [1] = tested on: FXR:RXRa (NR concentration 270 nM, RXRa partner concentration 90 nM)
# Procedure, shortened: (§1)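 Custom Agilent 4×180K protein-binding microarrays carried double-stranded probes. Their 34-nt variable regions held direct-repeat seeds, single-nucleotide variants, half-site ablations and random human genomic background sequences. Arrays were incubated 1 h with ligand-free nuclear receptor dimers in PBS pH 7.4, 2% milk, 0.02% Triton X-100, 1 mM DTT, 0.2 mg/mL BSA and 0.4 mg/ml salmon testes DNA. Antibodies against each partner (one per run) detected binding, and scanned fluorescence was regression-normalized. Binding z-scores use random background probes as reference.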
# [2] = tested on: LXRa:RXRa (NR concentration 270 nM, RXRa partner concentration 90 nM)
# Procedure, shortened: as §1
# [3] = tested on: LXRa homodimer (NR concentration 270 nM)
# Procedure, shortened: as §1
# [4] = tested on: LXRb:RXRa (NR concentration 270 nM, RXRa partner concentration 90 nM)
# Procedure, shortened: as §1
# [5] = tested on: LXRb homodimer (NR concentration 270 nM)
# Procedure, shortened: as §1
# [6] = tested on: PPARa:RXRa (NR concentration 270 nM, RXRa partner concentration 90 nM)
# Procedure, shortened: as §1
# [7] = tested on: PPARg:RXRa (NR concentration 180 nM, RXRa partner concentration 90 nM)
# Procedure, shortened: as §1
# [8] = tested on: PPARg:RXRa 270nM:90nM, anti-RXR (NR concentration 270 nM, RXRa partner concentration 90 nM)
# Procedure, shortened: as §1
# [9] = tested on: PPARg:RXRa 30nM:10nM, anti-RXR (NR concentration 30 nM, RXRa partner concentration 10 nM)
# Procedure, shortened: as §1
# [10] = tested on: PPARg:RXRa 90nM:30nM, anti-RXR (NR concentration 90 nM, RXRa partner concentration 30 nM)
# Procedure, shortened: as §1
Sequence,PBM binding z-score [1],PBM binding z-score [2],PBM binding z-score [3],PBM binding z-score [4],PBM binding z-score [5],PBM binding z-score [6],PBM binding z-score [7],PBM binding z-score [8],PBM binding z-score [9],PBM binding z-score [10]
GCTAGTTGGTCATTAAAAGGTCACACACCGGTCG,3.71,4.83,6.37,4.7,1.12,4.31,1.92,3.77,1.5,2.68
CCGAGTATGTTATGGGGCATTCAGGCAACGGTGA,0.355,-0.00818,-0.0828,0.322,-0.243,0.665,0.711,1.75,0.316,1.35
TCTATTCGTTGAAGGGCAACCGACGAGTCCGTTT,0.909,1.05,0.235,1.05,0.752,1.25,0.0836,2.42,3.64,3.2
ATCTCTAGGTAAGACTTAGTTCAGTGAAGAACGC,0.399,0.643,0.399,0.303,0.796,0.394,0.205,0.542,0.399,0.438
GTATATAGGTAATACAAGGTGAAAGTCCGATTGT,0.948,2.78,0.975,0.947,0.188,2.78,3.05,2.69,1.39,1.94
AGTCAAAGTTCATCTAGGTAGCGTAAGATATGCT,6.22,6.03,4.76,3.76,1.66,4.61,6.29,6.38,3.49,5.38
GGAGCGAGGGCAAAGTTGATAGCATCTGTCGACG,0.977,0.574,-0.435,0.182,-0.792,2.54,3.16,4.11,2.37,3.6
AGAATGAGGTTATTAAGATCAGGGAGTTGCGGTC,1.77,1.34,0.175,1.29,0.183,2.49,1.37,2.07,0.61,1.5
TCATATAGGTAAACGGGTGAAAGTCCGTAAGTTA,0.647,0.398,0.0709,0.834,-0.231,2.29,2.73,3.65,3.72,3.68
CCAGACAGGTCAGAAGGTAACTCAGCCTCGATTA,2.82,2.29,0.142,1.7,-0.0467,3.15,1.84,2.26,0.435,1.4
CGTCCAAGGTCAAAGGCCAGTGAAGAGATGACGG,7.32,5.28,0.422,3.87,0.919,6.01,6.49,6.54,3.55,5.57
TCATATAGGTAAAGGTGCAAGTCGAACGATATGA,0.551,0.493,-0.176,0.57,-0.374,2.77,4.36,5.55,4.82,5.79
ACTAGCAGGCCAAGCGTCACTCAAGATTAGTCCG,-0.5,-0.376,-0.471,-0.815,-0.983,0.102,1.12,1.84,0.377,1.73
CCTTCTAGGTCAATGGTCAGCTAAAGCAGCTCGC,3.17,2.37,0.146,1.58,0.698,4.34,7.25,6.5,5.76,7.12
AGAATGACGTTAAGATCAGGGAAACAGAATACAT,-0.19,-0.216,-0.265,-0.142,-0.294,-0.223,0.69,-0.0483,0.359,0.136
GCTATTTGTTGAAAGGGCAACCGAATGATTCTCG,0.484,0.768,0.386,0.834,0.261,1.37,0.764,1.88,0.957,1.46
CGTACAAGGTCAGCAGGTCAGTGAAAGCGACGTG,6.31,4.3,0.745,3.29,-0.00943,5.32,5.54,5.17,1.99,3.64
CCTACTGGGCGAAAAAGGTCATTGATGCCGATAA,3.16,3.79,2.59,3.91,-0.182,4.45,1.67,3.1,0.977,1.93
GCTAGCAGGCCATTTAGGTCACTCAATGACGGGC,0.265,-0.00867,-0.241,-0.158,-1.25,1.67,0.871,0.498,-0.134,0.454
GCGACTGGGGCATCAGCAGCTTACCATAACTTAA,-0.818,-0.694,-0.417,-0.0189,-1.2,0.137,0.465,0.329,-0.116,-0.198
GCTCGTAGATCAAGGTTAAGAAAGACTAAGCTAA,-0.496,0.698,-0.704,0.341,-1.05,1.03,-0.16,0.485,-0.162,0.0383
TCATCTAGGTAAAAGGTGAAAGTCGGTGTGGTAA,1.68,1.89,0.186,1.97,0.11,5.64,10,9.2,8.75,10.8
TATAGAGGGTCAAAGGCCAGAGTACGAATGTCGA,6.65,4.84,0.902,3.76,1.49,5.82,8.05,6.87,5.22,7.09
CGATCTAGGTCAGAACAGGACAGTGAAGGATGAT,1.41,0.482,-0.161,0.206,-0.143,2.84,4.82,3.88,1.41,2.78
